Screens deposited in PubChem by National Center for Advancing Translational Sciences (NCATS).
Compounds with a hit are over-represented: about 6.7% of the library has one in this group of screens.
KB-3-1 tox – qHTS assay for MDR1-selective chemotherapeutics: Primary screen using the parental adenocarcinoma cell KB-3-1. KB-3-1 viability, CellTiter-Glo ATP luminescence, 72 h. Potency, µM (series often up to 46.1 µM), most hits filed as cytotoxic. 1.4% of 400,000 active; also: % is scaled to controls: 0 for no effect and ±100 for the full control effect; nearly all actives have a fitted effect of over 60% in size
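Viability of parental KB-3-1 cells, measured by CellTiter-Glo luminescence, followed a 72 h incubation at 37 °C with pinned compounds in phenol-red-free DMEM containing 10% FBS.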
MCF10A rerep – A quantitative high throughput screen for small molecules that induce DNA re-replication in MCF 10a normal breast cells | MCF 10A DNA re-replication, Hoechst nuclear intensity, 48 h | AID 624296, 2012 | Potency, µM (highest dose often 46.1 µM), without a hit: at the highest dose activity, positive = re-replication, actives largely listed as activators | 2.9% of 350,000 active; also: % of control where 0% means no effect; nearly all actives have a fitted effect of over 50% in size
KB-V1 MDR tox – qHTS assay for MDR1-selective chemotherapeutics: Primary screen using the drug-selected MDR subline cells KB-V1 | KB-V1 MDR cells viability, CellTiter-Glo, 72 h | Potency, µM (doses to about 46.1 µM), usual class: cytotoxic | 3.4% of 400,000 active | AID 1347076, 2019; also: % is scaled to controls: 0 for no effect and ±100 for the full control effect; nearly all actives have a fitted effect of over 60% in size
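Compound-treated KB-V1 multidrug-resistant cells, 72 h, 37 degrees C; viability by CellTiter-Glo. Fitted qHTS curves give the values.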
SW480 rerep – A quantitative high throughput screen for small molecules that induce DNA re-replication in SW480 colon adenocarcinoma cells | SW480 DNA re-replication, Hoechst DNA content imaging, 48 h | 1.8% of 340,000 active | Potency, µM (highest dose often 46.1 µM), inactives show top-dose re-replication activation, actives largely listed as activators | AID 624297, 2012; also: % of control where 0% means no effect; nearly all actives have a fitted effect of over 55% in size
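Treated cells incubate 48 hr (37 C, 5% CO2), are stained 40 min with Hoechst, and nuclear fluorescence is enumerated; a rise in nuclei with high DNA signal marks re-replication.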
PINK1 expr mod – A Quantitative High throughput Screen to Identify Chemical Modulators of PINK1 Expression; PINK1 immunofluorescence, high-content cytometry, 24 h; Potency, µM (titrated, usually from 76.6 µM), inactives show at the top dose activation (PINK1 increase), hits mostly activators; 0.2% of 410,000 active; AID 624263, 2012; active = well fitted activation curve with a large enough effect; inconclusive = small, poorly fitted or top-dose-only effect; cell line not stated here; also: % of control where 0% means no effect; nearly all actives have a fitted effect of over 65% in size
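PINK1 protein level read as immunofluorescence by microplate cytometer in a fixed, stained stable cell line after 24 h exposure to five compound concentrations, with CCCP as control.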
Active calls of the source: *; i = inactive; ? = inconclusive; . = no result given; [ ] = another dose, or the depositor's remark. Unless noted, calls follow the shape of the dose curve; as a rule, active = well fitted curve in the direction sought with a large enough effect; inconclusive = small, poorly fitted or top-dose-only effect, or another doubt; inactive = no such curve, though single readings can be large; an effect the other way counts as inactive or inconclusive. Potency is read from the fitted curve at half-maximal effect.

SMILES	KB-3-1 tox	MCF10A rerep	KB-V1 MDR tox	SW480 rerep	PINK1 expr mod
Cc1ccc2c(c1)c1c(c(=O)n(-c3ccccc3C)c(=O)n1CC(=O)NCc1ccccc1)n2C	i	.	i	.	-1%
Brc1ccc2ncnc(NCc3ccccc3)c2c1	12µM*	?	?	-1%	1%
O=C(NC1CCCCC1)C1c2ccccc2OCC(=O)N1CCc1ccccc1 (centres undefined)	i	.	i	.	1%
COc1ccc(S(=O)(=O)N2CCOCC2)cc1NC(=O)c1ccc(S(=O)(=O)N2CCCCC2)cc1	?	-6%	i	-3%	2%
COc1cccc(-n2nnnc2SCC(=O)NC2CCCCC2)c1	i	9%	i	2%	-2%
CSc1ccc2nnc(-c3ccc(C)cc3)n2n1	i	.	i	.	-1%
O=C(/C=C/c1cccc(Cl)c1)NNC(=O)c1ccncc1	?	4%	i	-4%	1%
CCCCC1=NN(C(=O)c2ccncc2)C(O)(C(F)(F)F)C1 (centres undefined)	i	-4%	i	-12%	-2%
O=c1cc(O)c2c(=O)n(-c3ccccc3)c3c(c2o1)CCCCCC3	i	?	5.2µM*	2%	22%
Cc1ccc(NC(=O)CN2CCCC2c2cccn2C)cc1C (centres undefined)	i	26%	i	16%	5%
Nc1c(C(=O)NCc2ccccc2)c2nc3ccccc3nc2n1CCCN1CCOCC1	i	18µM*	i	18µM*	-2%
COc1ccc(-c2noc(C3CCCN(C(=O)c4ccccc4)C3)n2)cc1 (centres undefined)	i	-1%	i	5%	-1%
Cc1cccc(-c2nc(SCC(=O)Nc3ccc4c(c3)OCO4)c(-c3ccccc3)[nH]2)c1	?	.	i	.	3%
Cc1ccc(OCC(=O)Nc2ccc(O)c(-c3nc4cc(C)c(C)cc4o3)c2)cc1	?	.	i	.	-1%
Cc1cccc(-c2ncc(CN3CCN(CCC(C)C)C(CCO)C3)cn2)c1 (centres undefined)	i	-2%	?	23µM*	-1%
Cc1c(Cl)c([N+](=O)[O-])nn1CC(=O)NC(C)C1CC2CCC1C2 (centres undefined)	23µM*	26%	i	-2%	-1%
O=C1CC(O)(C(F)F)Oc2ccc3ccccc3c21 (centres undefined)	i	-7%	i	-3%	-1%
Cc1cc(F)ccc1S(=O)(=O)Nc1ccccc1C(=O)Nc1ncn[nH]1	i	22%	?	-1%	2%
Cc1ccc(S(=O)(=O)NCCSc2nnnn2-c2ccc(C(N)=O)cc2)cc1	i	-14%	?	-8%	1%
Clc1ccc(-n2nnnc2-c2ccccc2)cc1	i	-19%	i	-2%	4%[38.3 µM]
Cc1ccc2cc(CNC(C)c3cccc4ccccc34)c(N3CCC(O)CC3)nc2c1 (centres undefined)	.	.	.	.	0%
Cc1cccc(NC(=S)NC2CCCC2)c1C	i	6%	i	-12%	-1%
COc1cccc(C2(CC(=O)N3CCCCC3CO)CC(=O)N(C)C2=O)c1 (centres undefined)	.	.	.	.	0%
COc1ccc(OCC(O)CNCc2ccco2)cc1 (centres undefined)	i	0%	i	3%	-3%
CC(=O)N1CCOc2cc(S(=O)(=O)NCc3ccccc3Cl)c(C)cc21	.	.	.	.	-1%
SMILES	KB-3-1 tox	MCF10A rerep	KB-V1 MDR tox	SW480 rerep	PINK1 expr mod
OC(CCN1CCCCC1)(c1ccccc1)c1ccccc1	i	2%	i	-10%	0%
COc1ccc(-c2noc(-c3ccc(Cl)cc3[N+](=O)[O-])n2)cc1OC	i	-3%	18µM*	0%	8%
CCOc1ccc(S(=O)(=O)N2CCN(C(=O)c3ccc(C)c(S(=O)(=O)N4CCOCC4)c3)CC2)cc1	?	9%	21µM*	3%	2%
CC1=CN2C(=N)/C(=C/c3ccc([N+](=O)[O-])o3)C(=O)N=C2S1	i	?	i	16µM*	?
Cc1ccc(OC(=O)c2oc3ccc(F)cc3c2C)c(C)c1	i	?	i	18µM*	.
CCN(CC)S(=O)(=O)c1cc(C(=O)NC2CCCCC2)ccc1C	i	15%	13µM*	-2%	-1%[38.3 µM]
Cn1cc([N+](=O)[O-])c(C(=O)Nc2cc(Oc3ccccc3)cc([N+](=O)[O-])c2)n1	?	2.9µM*	?	4.1µM*	-3%
CCSc1nnc(NC(=O)c2nc(-c3ccccc3)n(-c3ccccc3)n2)s1	i	10µM*	?	-9%	-1%
COc1ccc(-c2ccc3c(c2)C2CC3CCN2C(=O)C2CCCCC2)cc1 (centres undefined)	i	?	i	?	2%
Cc1nn(C)cc1/C=N/NC(=O)Cn1nnc(N)n1	i	-3%	i	-9%	0%
CCCNC(=O)C1(C)CCCN(C(=O)c2cc(C)nn2C(C)(C)C)C1 (centres undefined)	i	.	i	.	3%
Cc1nn(C)c(C)c1CNC(=O)c1nn2c(c1Cl)NC(c1cccs1)CC2C(F)(F)F (centres undefined)	?	-3%	9.2µM*	-3%	0%[38.3 µM]
Cc1cc(Nc2ccccc2)nc(NCc2ccccc2)n1	21µM*	16µM*	10µM*	?	2%
COc1cc(OC)c(NC(=O)c2noc3c2CSc2ccccc2-3)cc1Cl	.	.	.	.	2%
O=S(=O)(CCNCCc1ccccc1)NCc1ccccc1	i	-5%	i	33%	-1%
COc1ccccc1N=C(C)C1=C(O)CC(c2ccccc2)CC1=O (centres undefined)	?	?	1.5µM*	2.1µM*	1%
COc1ccccc1C1CN(CCNC(=O)c2ccccc2Cl)Cc2ccccc2O1 (centres undefined)	.	.	.	.	-1%
CCOc1cc2nc(-c3ccc(OC)c(OC)c3)nc(NCCCN3CCOCC3)c2cc1OC	i	12µM*	?	?	3%
O=C(c1csnn1)N1CCC2(CC1)CN(C(c1ccccc1)c1ccccc1)C2	.	.	.	.	0%
CN1CCN(C(=O)c2ccc(Cl)c(S(=O)(=O)N3CCCCC3)c2)CC1	i	-2%	15µM*	4%	6%[38.3 µM]
CN1C(=O)CC(CC(=O)N2CCCCC2CCO)(c2cccc(F)c2)C1=O (centres undefined)	.	.	.	.	0%
